The whole screen tested about 52,000 compounds, of which about 1,700 (3.3%) were called active. This is one part of a sample in which actives are shown more often than they occur. Values without a mark were called inactive. Rule as the data show it: active = survival mostly below about 52% (no sharp cut-off); inactive = mostly above about 56%.
Test system: Wild type
Assay: S. aureus survival, RN4220 and DeltatarO strains – OD600, teichoic acid synthesis inhibitors, primary screen (AID 463173)
Details: S. aureus RN4220 wild type/DeltatarO growth, OD600, 18 h, active compounds read low, screened at 18.75 µg/mL (by protocol)

SMILES	survival
COc1ccccc1NC(=O)C(=O)NCC(c1ccc2c(c1)OCO2)N1CCN(C)CC1 (centres undefined)	81%
CC(C)(C)OC(=O)N1CCC(c2c(C(=O)N3CCN(c4ncccn4)CC3)cnn2-c2ccc(F)cc2)CC1	-1% (active)
CC(C)CSc1nnc(-c2ccccc2)c(-c2ccccc2)n1	-4% (active)
Cc1ccc(CN2CCC(CNC(=O)c3cnn(-c4ccccc4)c3C3CCN(C(=O)OC(C)(C)C)CC3)CC2)cc1	73%
O=c1c2ccccc2n(Cc2cccc(Cl)c2)c(=O)n1CCc1ccccc1	39% (active)
CCCCN1C(=O)C(O)(CC(=O)c2ccc(CC)cc2)c2cc(Br)ccc21 (centres undefined)	2% (active)
CCC(C)c1ccc(OCC(=O)Nc2cccc3ccc(C)nc23)cc1 (centres undefined)	-12% (active)
Cc1ccc(-n2c(SCc3ccccc3F)nc3[nH]ncc3c2=O)cc1C	80%
CCOC(=O)C1CCCN(C(=O)c2[nH]c3ccccc3c2Sc2ccc(Cl)cc2)C1 (centres undefined)	75%
COc1ccc(-c2cc(C(=O)N3CCN(c4ccccc4)CC3)no2)cc1	16% (active)
COc1ccc(OC)c(S(=O)(=O)NCCc2csc(-c3cccc(F)c3)n2)c1	135%
Cc1ccc2nc(N3CCN(c4cccc(Cl)c4)CC3)c3nnnn3c2c1	72%
Cc1nc2c3ccccc3nc(NNC(=O)CCC(=O)N3CCN(c4ccccc4)CC3)n2n1	81%
Cc1noc(C)c1S(=O)(=O)NCCc1csc2nc(-c3ccc(Cl)cc3)nn12	72%
Cc1ccc(S(=O)(=O)N2CCCc3cc(NC(=O)c4ccc(C(F)(F)F)cc4)ccc32)cc1	110%
CCOc1ccccc1NC(=O)CN(c1cc(C)cc(C)c1)S(=O)(=O)c1c(C)nn(C)c1C	69%
COc1ccc(-c2cc(C(F)(F)F)nc(SCCC(=O)N3CCN(C)CC3)n2)cc1	108%
Cc1nnc(NC(=O)CSc2nccn2Cc2ccc(F)cc2)s1	-2% (active)
CCc1ccccc1N(CC)C(=O)c1c(C)oc2ncnc(N3CCOCC3)c12	70%
N#Cc1ccc(N2CCCCC2)cc1	119%
CCCCOc1ccccc1Cn1c(=O)sc2ccccc21	-4% (active)
Cc1cc(C)cc(N2C(=O)N(Cc3cc(=O)n4ccccc4n3)c3ccccc3S2(=O)=O)c1	127%

SMILES	survival
Cc1ccccc1CCNC(=O)c1ccc2c(c1)c(C)c(C)n2Cc1ccccc1	124%
CCN(CC)S(=O)(=O)c1ccc2c(c1)N(CC(=O)NCc1ccccc1)C(=O)C1CCCCN21 (centres undefined)	102%
Cc1cccc(C(=O)Nc2ccc(-c3nc4cc(C(C)C)ccc4o3)cc2)c1	47%
Cc1ccccc1COC(=O)c1nn(-c2ccccc2)nc1N	-9% (active)
COc1ccccc1CNC(=O)Cn1cc2c(n1)-c1c(oc(C(=O)N3CCOCC3)c1C)CC2	84%
CCc1ccccc1NC(=O)C(C)n1c(=O)cc(C)c2c(C)nn(-c3ccccc3)c21 (centres undefined)	72%
Cc1cc(C)n(CCc2nc3c4ccccc4nc(SCc4ccc(F)cc4)n3n2)n1	85%
Cc1ccc(-c2cc3nc(-c4ccccc4)cc(C(F)(F)F)n3n2)cc1	80%
Cc1ccc(Nc2ccc(N3CCN(C(=O)c4ccc([N+](=O)[O-])cc4Cl)CC3)nn2)cc1	129%
COc1ccc(OC)c(NC(=O)CSC2=Nc3ccccc3C3=NC(CCC(=O)NCc4ccccc4)C(=O)N23)c1 (centres undefined)	-3% (active)
CCOC(=O)c1ccc(-n2c(C)nc3c(cnn3-c3ccc(Cl)cc3)c2=O)cc1	71%
COc1ccc(-c2noc(CC(=O)N(C)c3cccc(C)c3)n2)cc1	83%
CCOc1ccc2nc(N3CCCC(C(=O)Nc4ccc(OC)c(Cl)c4)C3)sc2c1 (centres undefined)	89%
Cc1ccc(-c2nc(S(=O)(=O)c3ccc(C)cc3)c(N3CCCCC3)o2)cc1	0% (active)
CC(=O)Nc1ccc(NC(=O)c2cc(-c3ccc4c(c3)OCCO4)on2)cc1	109%
Cc1cc(C)cc(Nc2cc(C(=O)NCCCN(Cc3ccccc3)C(C)C)c3ccccc3n2)c1	-6% (active)
O=C(Cn1c2ncccc2c(=O)n1-c1ccccc1)NCc1ccccc1	80%
COc1ccc(CNC(=O)c2cc3oc4ccccc4c3n2C)cc1OC	64%
CCCN(C(=O)c1c(C)oc2ncn(CC(C)C)c(=O)c12)c1ccccc1C	59%
COc1cccc(N2CCN(C(=O)CN3CCSc4ccc(S(=O)(=O)N(C)C)cc43)CC2)c1	72%
CCN1CCN(C(c2ccc(F)cc2)c2sc3nc(-c4ccco4)nn3c2O)CC1 (centres undefined)	131%
Cc1ccc(-c2nc3ccccc3o2)cc1NC(=O)c1cccc2c(Cl)cccc12	62%

SMILES	survival
CCOc1ccccc1CNC(=O)c1ccc(N2Cc3ccccc3Oc3ncccc32)s1	84%
COc1ccccc1-c1nc(SCC(=O)c2ccccc2)n[nH]1	77%
Cc1ccc(C)c(Cn2c3ccccc3c3cnn(CC(=O)NCCC4=CCCCC4)c(=O)c32)c1	82%
Cc1ccc2sc(N3CCN(C(=O)CCS(=O)(=O)c4ccc(F)cc4)CC3)nc2c1C	82%
CCOc1ccccc1NC(=O)Cn1nnc(C(=O)NCc2ccc(F)cc2)c1N	101%
Cc1ccc(NS(=O)(=O)c2ccc3c(c2)NC(=O)CCS3)cc1C	63%
COCCCNC(=O)CSC1=Nc2ccccc2C2=NC(CCC(=O)NCc3ccccc3OC)C(=O)N12 (centres undefined)	73%
COCCn1c(C)cc(O)c(C(c2ccc(Cl)cc2)N2CCN(c3ccccc3)CC2)c1=O (centres undefined)	65%
Cc1ccc(CCNC(=O)c2ccc3c(c2)N(Cc2cccc(F)c2)C(=O)c2ccccc2S3)cc1	71%
Cc1ccc(NCC(=O)N=Nc2c(O)[nH]c3ccccc23)cc1	114%
Fc1ccccc1Nc1c2c(nc3ccccc13)CCC2	102%
Cc1cc2ncn(CCC(=O)Nc3ccccc3F)c2cc1C	105%
Cc1ccc2cccc(NC(=O)c3ccc(-c4ccc(Cl)cc4Cl)o3)c2n1	69%
O=C(COCc1cc(-c2cccs2)on1)Nc1cccc(Cl)c1Cl	59%
COc1ccc(CCNc2nc(-c3ccccc3OC)cc(C(F)(F)F)n2)cc1OC	-8% (active)
CN(C(=O)C1CCN(c2ncnc3c2nc2n3CCCCC2)CC1)c1ccccc1F	60%
CC(Oc1ccc(F)cc1)C(=O)N1CCC(c2nc3ccccc3s2)CC1 (centres undefined)	80%
COc1ccc(-c2cn3nc(SCC(=O)Nc4cc(C)cc(C)c4)ccc3n2)cc1	68%
Cc1ccc(CNS(=O)(=O)c2ccc3c(c2)CC(C)N3C(=O)C2CCC2)cc1 (centres undefined)	97%
CCOc1ccccc1NC(=O)N(Cc1ccc(C)o1)C1CCN(C(C)=O)CC1	75%
